In the supplement of paper PMC11417369:
± gives the standard deviation of the averaged measurements. The full ranking holds about 25,000 sequences; the median of “ln(normalized median fluorescence intensity)” is about 10, and the highest 2% start at about 12. The sample holds the highest values, similar sequences and a random draw of the others, so the mix is not that of the screen.

The sequences below were run on PfAP2-G AP2 domain (GST-tagged) (assay: gcPBM binding intensity (ln(normalized median fluorescence intensity)); higher = stronger DNA binding).
Summary of the method: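 Binding intensity is defined as the maximum Masliner-normalised natural-log median intensity across replicate spots for either probe orientation. It was measured on an Agilent 4 × 180k array of primer-extended double-stranded 36-bp intergenic genomic probes and negative controls, to which GST-tagged P. falciparum DNA-binding domains made in E. coli were applied for 1 h in 1× PBS with 1% milk, 0.2 mg/ml BSA, 0.5% salmon testes DNA and 0.03% Triton X-100. Detection was by Alexa488 anti-GST antibody and scanning at 488 nm.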

Sequence | gcPBM binding intensity (ln)
TATATATCCATGTGTACACACAAAAAAAAATAAAGT [CACACA_site7107] | 11.7 ± 0.93
ATTTAAATACAAAATTGTACTTTTCTATATTTAACA [XGTACX_site6146] | 11.3 ± 0.64
TATAAATATAAATATACACACATATATTTATTTATA [CACACA_site6890] | 9.645 ± 0.078
AGAGTATATATATATGCATGCATATCTCATATTTAT [TGCATGCA_site509] | 9.71 ± 0.13
AATACATATGGGTGTACACATTATATATATATATAT [CACACA_site4601] | 11.6 ± 0.89
TTATATTTATATATTTGTACGTATGTATATAATTCA [XGTACX_site2993] | 11.4 ± 0.97
ACATACATACATACATACATACATACATACATACAT [XGTACX_negctrl_site315] | 10.6 ± 0.57
AAGTACATACATAAAACACACACATATATATATATA [CACACA_site8541] | 10.5 ± 0.35
AGGCACAAAATTAAATGTACATATATATATATATAT [XGTACX_site3323] | 11 ± 0.6
TTTATTATTTTTAGGAGTACACAAAATAAAACAAAT [XGTACX_site8841] | 11.6 ± 1
TGGAATAAAAAAAGGAGTACAATTAATTATTCTTAA [XGTACX_site8299] | 11.8 ± 1.3
TTATTAAATATGTACACACGTACATTTTATAAATGA [CACACA_site2387] | 11.7 ± 1.1
TACTATGCCCCATATAAACACACAAATAAAAAGAAT [CACACA_site8857] | 10.2 ± 0.21
AATAATTTAATACATACACACGTATATCTTTTTTTT [CACACA_site8632] | 9.955 ± 0.078
TAAATAAAAATACAGTGTACTTTTTTCTATTTAAAA [XGTACX_site3288] | 11.7 ± 1.2
AAAAAAATAAAATATATATATATATATATATATATA [GTGCAC_negctrl_site706] | 9.96 ± 0.89
CTTTAACCATATATGTGTACGTATTTTATTCATATT [XGTACX_site6212] | 11.8 ± 1.1
ATGACTTACATATATAGTACTTTGTTTTGGAGTTGC [XGTACX_site94] | 10.8 ± 0.45
AAAAAAATAACAAAGTGTACTTTTATATTTTACATA [XGTACX_site8954] | 11.3 ± 0.93
TATATACAATATAGGTGTACATTTTTTTATCTATTT [XGTACX_site8431] | 11.3 ± 0.69
TTCTTATTTTATATTTCACACATTTTTACTATACTT [CACACA_site5817] | 10.08 ± 0.071
TATTTCAAATGTTATGTGCACATATTAATCCTACTT [GTGCAC_site9738] | 10.5 ± 0.28
TAATCTTTCGTACATGTACACACAGAAAAAAAAAAA [CACACA_site8798] | 11.8 ± 1.3

Sequence | gcPBM binding intensity (ln)
TGCCTATGACATGAATGTACATTAAAATTAAATAAA [XGTACX_site7126] | 10.8 ± 0.52
GTTGTTATATAAAGGAGTACATAATAACACAAATAT [XGTACX_site615] | 11.7 ± 1.2
TATTTGTGTATTTTTACACACATTAATATATTTATA [CACACA_site7562] | 9.9 ± 0.2
CATATTTTCTTGTGTACACATTTATTTTATACTATA [CACACA_site6032] | 11.7 ± 0.97
CCCCCCCACGGACACACACACATACATACCACATAT [CACACA_site5303] | 11.7 ± 0.75
TTATTATGCTGAGTACGTACTTATATAAGAATAGCA [XGTACX_site2955] | 11.8 ± 1
AAATGAAATAAATGTAGTACACATATACAATATATA [XGTACX_site6951] | 11.7 ± 1.1
TATTTAATTTTTAAATGTACATATAAAATAATATAT [XGTACX_site2422] | 11.2 ± 0.89
AAGTTTTATTTAAATTGTACTAAAATTTTTATATTA [XGTACX_site7065] | 11 ± 0.69
TTTTTTAATAAATGGTGTACATATTTTTTTTATACT [XGTACX_site8584] | 11.8 ± 0.87
ATATAATTACCATATGGTACACACATATATATATGT [XGTACX_site7393] | 11.3 ± 0.62
ATATAGTAAATTGGTAGTACATAAAATGATTTTATG [XGTACX_site4143] | 11.6 ± 0.95
ATCATATGTATGGTGGTGCATTATGCATGAATTTTA [GTGCAC_site9798] | 10.1 ± 0.18
ATGTTCTTTAAAACCACACACCCCCCAACCCCCCTC [CACACA_site2373] | 11.7 ± 1
TTTTTTTTTTTTTAAACATGCATAATAAATATAATA [TGCATGCA_site265] | 9.81 ± 0.35
TTATTTTCAAAATGTTGTACACACAAAAAAAAAAAA [XGTACX_site3151] | 11.4 ± 0.93
GGATAAGAAAAGAAGTGTACATATATATATATATAT [XGTACX_site8290] | 11.2 ± 0.68
TTTATTTATATTTATACACACAAACATAATACTACT [CACACA_site7039] | 10.3 ± 0.28
AAAGATAAAATATTATGTACATATATATATATATAT [XGTACX_site5079] | 11.1 ± 0.56
TGCACAAAGTTATGCACACACCTAAAATTAATTTTT [CACACA_site7385] | 10.05 ± 0.071
GATATTTTTTTCGAAAGTACAAAAAAAAATATTTCC [XGTACX_site4389] | 11 ± 0.72
AAAATAATAATAAAAAGTACATGTGTATATAATAAA [XGTACX_site754] | 11.3 ± 0.82
CATATATAACATATAACACACATACTTAGTATTACA [CACACA_site5674] | 10.1 ± 0.24

Sequence | gcPBM binding intensity (ln)
TAATATATTAATTTTTGTACTTAATTATATGTTTTT [XGTACX_site5654] | 10.9 ± 0.63
AAAAATTTATTTTGTTTTTTAAGATTTTTTTTTTTT [CACACA_negctrl_site1210] | 9.46 ± 0.028
TTTTGTTACGGCAAGGAAGTTAAGCATAAATGAATG [GTGCAC_negctrl_site173] | 10.1 ± 0.16
AAAAAAAAAAAAAGGTGTACATGCAAAATAAATTCT [XGTACX_site4592] | 11.6 ± 0.93
TATATTTCAGGGGGGAGTACAAATTTTTTTATATAA [XGTACX_site1600] | 11.8 ± 0.87
ATATCGAAAATTTGGTGTACATTTTTATTTGTTCAA [XGTACX_site3094] | 11.5 ± 0.93
ATATGATCATTTTATCATTTTGCTTTTTCTTTTTTT [CACACA_negctrl_site1325] | 9.4 ± 0.42
TTATTTAAATAATATGTACACACATTTAAAAAATTA [CACACA_site8912] | 11.6 ± 0.95
TTTTTTTTTTTTTTTTTTTTTTTGCTCAGTGTGGTA [CACACA_negctrl_site29] | 9.95 ± 0.56
ACTTCATTTTATAAGTGTACATAATTTGTTTATATA [XGTACX_site5453] | 11.5 ± 0.85
TACATTTATAATAATACACACATAAATTTACATTTT [CACACA_site3463] | 10.1 ± 0.16
AATATAGATATAAAAAGTACATTATATATATATATA [XGTACX_site6899] | 11.3 ± 0.78
TCATCATGTATGTACACACATACATATATTATGTAC [CACACA_site1386] | 11.7 ± 0.8
TTTTTTTTTTTGTGAGTGCACGTATGAAGAGAAAAA | 10.9 ± 0.8
ATGTATGTAATAAAAAGTACATATGTTCATAATAAA [XGTACX_site842] | 11.4 ± 0.57
GGCAAATTTATTATACCCACATACATACATACATAC [XGTACX_negctrl_site186] | 10.8 ± 0.62
GTATTCATGCTAAAGGTGCAATAATTTTTATAATAA [GTGCAC_site9603] | 10.2 ± 0.21
TATTTCTGATTATTTTGTACACATTATATATAATGC [XGTACX_site6990] | 11.2 ± 0.83
AAAAAAAAAAAAAAAAGTACAGACGTCAAAAAAAAA [XGTACX_site4817] | 11.6 ± 0.76
TATTCATATTTAAAGGTGCAATATTTATTTTGTACA | 10.2 ± 0.18
AATTATATATTATCATGTACAAATATAGTAATACAA [XGTACX_site6845] | 10.7 ± 0.4
AATTTGTTAATATTTTGTACACATAATATAAAAACA [XGTACX_site2224] | 11.3 ± 0.89
AATTTTTTTTTTAGACGTACAAGAAAAAACAAAAAA [XGTACX_site4990] | 11.7 ± 0.75

Sequence | gcPBM binding intensity (ln)
ATAAATAAAGGACACACACACACACTAGAAAAAAAA [CACACA_site5450] | 11.2 ± 0.92
ATATTTATATATAGTAGTACTTTCAATAATTTAAAT [XGTACX_site7276] | 11.4 ± 0.84
GATATATATATTCACACACACATGGAAATATATATA [CACACA_site382] | 9.88 ± 0.028
TCTTTAAATTTCTCAACACACAGTTATAAAAAATAA [CACACA_site2856] | 9.8 ± 0.085
TATTTATATAGGTATACACACATACAAATATGTAAA [CACACA_site7705] | 10 ± 0.28
ATGTGATATAAGTACACACACATATGTATATAGAAT [CACACA_site1823] | 11.5 ± 1.1
ATTGATAAATTAACTAGTACACATATAAATATATTA [XGTACX_site2325] | 11.3 ± 0.93
AAATGTATAATTTTTTAATACACTTATTTAAAATAA [CACACA_negctrl_site797] | 10.1 ± 0.2
TATGAGAACAAACATTGTACAATAAAAAGTAGATAT [XGTACX_site920] | 11.2 ± 0.35
ATAACATACATAACAACACACAATATTTATATGTAT [CACACA_site210] | 9.85
AGGCACGTGTTATATACACACATAATCAAATAAACT [CACACA_site7852] | 10 ± 0.11
TATATTAAAAAAGAGGTGCATTCGTAAGAGGTTAAA [GTGCAC_site9720] | 10.05 ± 0.064
AAAATAAACCCAGACACACTCATTAAAAAATATCAT [CACACA_site5903] | 9.95 ± 0.099
CTTTATATATTTTATTGTACTTAAAAAAAAAAAAAA [XGTACX_site2134] | 11.4 ± 1.1
GTTTTTGAGTAGTACACACACAATAAGGATGGATTC [CACACA_site3192] | 11.5 ± 0.97
CAAAAATAAATATAAACACACAATAAATAAATAAAT [CACACA_site891] | 9.74 ± 0.057
AAATATATATATATATATATATATATATATATATAT [CACACA_negctrl_site677] | 10 ± 1
TTTTTAATTTTTTTTAAACACACACCGTACATTCAA [CACACA_site7925] | 10.8 ± 0.61
TCACTATAATAATTTACACACATTTTAAGAAAATGG [CACACA_site5867] | 10 ± 0.18
TATAAAAATATATTTACACACTATAAATATCGAAAG [CACACA_site6896] | 9.96 ± 0.18
